# Results filed as inconclusive are left out. The source made the active and inactive calls. Calls come from the whole dose curve; as a rule, active = well fitted activation curve with a large enough effect; inconclusive = small, poorly fitted or top-dose-only effect; inactive = no such curve, though single readings can be large or run the other way.
# Target: Pyruvate kinase PKM (Homo sapiens) (UniProt P14618)
# Test: Confirmation Concentration-Response Assay for Activators of Human Muscle isoform 2 Pyruvate Kinase
# Settings: purified hPK-M2, Kinase-Glo ATP luminescence, 1 h; series mostly up to 57.5 µM
# Description: NIH Chemical Genomics Center [NCGC] Matthew G. Vander Heiden, M.D., Ph.D. [Harvard Medical School, 77 Avenue Louis Pasteur, Boston, MA 02115] MLPCN Grant: 1 R03 MH085679-01 NCGC Assay Overview: Human pyruvate kinase muscle 2 (hPK-M2) enzyme was supplied as a highly purified (>95% pure) preparation from Harvard Medical School and assayed for its ability to generate ATP from ADP using phosphoenolpyruvate (PEP) as a substrate. ATP generation was detected in a coupled reaction by luciferase-mediated luminescence, an ATP-dependent process. Pyruvate kinase substrates, PEP and ADP, were present in the assay at Km and approximately 10-fold below Km respectively. The enzyme was assayed at an intermediate level of activity to screen for both inhibitors and activators.
# NCGC Assay Protocol Summary: Three uL of substrate mix (at r.t.) in assay buffer (50 mM Imidazole pH7.2, 50 mM KCl, 7 mM MgCl2, 0.01% Tween 20, 0.05% BSA) was dispensed into white solid bottom 1,536 well microtiter plates so that the final concentrations of substrates in the assay were 0.1 mM ADP and 0.5 mM PEP. 23 nL of compound were delivered by a pin tool and 1 uL of enzyme mix (final concentration of 0.1 nM) in assay buffer (4 degree Celsius) was added. Plates were incubated at room temperature for 1 hour. Two uL of detection mix (Kinase-Glo, Promega; at 4 degree Celsius protected from light) was added and luminescence read by a ViewLux (Perkin Elmer) at 1 second exposure/plate. Data were normalized to the uninhibited (column 3) and AC100 inhibition (no enzyme in column 2). To monitor activation, the first column contained a titration of the activator, NCGC00031955-03 (16-point 1:2 dilutions in duplicate starting at 57 uM) and the first 16 rows of column 4 contained 57 uM of NCGC00031955-03.
# Sequence of Pyruvate kinase PKM (Homo sapiens) (P14618 whole entry, looked up, canonical isoform): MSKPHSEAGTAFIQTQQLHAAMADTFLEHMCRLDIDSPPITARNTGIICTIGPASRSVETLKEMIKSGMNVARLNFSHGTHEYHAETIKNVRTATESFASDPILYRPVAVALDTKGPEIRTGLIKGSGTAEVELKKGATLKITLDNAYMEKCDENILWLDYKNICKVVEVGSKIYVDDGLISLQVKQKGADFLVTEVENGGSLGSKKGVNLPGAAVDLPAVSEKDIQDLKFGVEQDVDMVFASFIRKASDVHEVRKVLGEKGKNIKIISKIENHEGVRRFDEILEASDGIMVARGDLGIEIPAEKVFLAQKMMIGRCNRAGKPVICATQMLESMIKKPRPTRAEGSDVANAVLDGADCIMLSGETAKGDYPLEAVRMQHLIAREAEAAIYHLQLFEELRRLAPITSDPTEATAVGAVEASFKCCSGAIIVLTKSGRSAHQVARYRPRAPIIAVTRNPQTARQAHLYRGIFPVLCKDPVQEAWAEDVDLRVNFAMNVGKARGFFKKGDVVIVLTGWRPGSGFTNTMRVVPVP
row,SMILES,Potency
1,CCOC(=O)CSc1nc2cc(OC)ccc2cc1C#N,inactive
2,COC(=O)CSC1=NS(=O)(=O)c2ccccc21,inactive
3,C[C@H]1CN(S(=O)(=O)c2ccc3c(c2)OCCO3)CCN1S(=O)(=O)c1c(F)cccc1F,8970 nM (active)
4,Cc1ccc(-c2nnc3ccc(SC(C)C(=O)O)nn23)cc1 (stereo not given),inactive
5,CC1(C)CCc2cc(S(=O)(=O)N3CCN(S(=O)(=O)c4c(F)cccc4F)CC3)ccc2O1,71.3 nM (active)
6,COc1ccc(Cn2ncc3c4sc(C)cc4n(C)c3c2=O)cc1F,127 nM (active)
7,O=S(=O)(NC1CCN(S(=O)(=O)c2ccc3c(c2)OCCO3)CC1)c1c(F)cccc1F,2530 nM (active)
8,O=S(=O)(c1ccc(Cl)cc1)N1CCN(S(=O)(=O)c2ccc3c(c2)OCCO3)CC1,56.6 nM (active)
9,O=S(=O)(c1ccc2c(c1)OCCO2)N1CCN(S(=O)(=O)c2c(F)ccc(O)c2F)CC1,31.8 nM (active)
10,O=S(=O)(NC1CCN(S(=O)(=O)c2c(F)cccc2F)C1)c1ccc2c(c1)OCCO2 (stereo not given),11300 nM (active)
11,Cc1cc2c(s1)c1c(C)nn(Cc3ccccc3F)c(=O)c1n2C,20100 nM (active)
12,COc1ccc(Cn2ncc3c4sc(C)cc4n(C)c3c2=O)cc1,20.1 nM (active)
13,Cc1cc2c(s1)c1cnn(Cc3cc(C(F)(F)F)cc(Cl)c3F)c(=O)c1n2C,20.1 nM (active)
14,Cc1cc2c(s1)c1cnn(Cc3ccccc3Cl)c(=O)c1n2C,113 nM (active)
15,Cc1cc2c(s1)c1cnn(Cc3ccc(F)cc3F)c(=O)c1n2C,25.3 nM (active)
16,Oc1ccc(-c2nnc(-c3ccc(O)cc3)nn2)cc1,inactive
17,CCc1cc2c(s1)c1cnn(Cc3ccccc3F)c(=O)c1n2C,63.5 nM (active)
18,Cc1cc2c(s1)c1cnn(Cc3ccc(Cl)cc3)c(=O)c1n2C,201 nM (active)
19,COc1ccc(S(=O)(=O)N2CCN(S(=O)(=O)c3ccc(OC)cc3)CC2)cc1,142 nM (active)
20,Cn1c2cc(B(O)O)sc2c2cnn(Cc3ccccc3F)c(=O)c21,6350 nM (active)

row,SMILES,Potency
1,O=S(=O)(c1ccc2c(c1)OCCO2)N1CCN(S(=O)(=O)c2ccccc2F)CC1,56.6 nM (active)
2,Cc1cc(C)nc(SCCc2ccncc2)n1,inactive
3,CSc1cc2c(s1)c1cnn(Cc3ccccc3F)c(=O)c1n2C,14.2 nM (active)
4,O=S(=O)(c1c(F)cccc1F)C1CCN(S(=O)(=O)c2ccc3c(c2)OCCO3)CC1,201 nM (active)
5,O=S(=O)(c1ccc2ccccc2c1)N1CCN(S(=O)(=O)c2c(F)cccc2F)CC1,56.6 nM (active)
6,O=S(=O)(c1ccc2c(c1)OCCCO2)N1CCN(S(=O)(=O)c2c(F)cccc2F)CC1,80 nM (active)
7,O=C(/C=C/c1cccc(Cl)c1)c1nc2ccccc2[nH]1,inactive
8,O=S(=O)(c1ccccc1)N1CCN(S(=O)(=O)c2ccc3c(c2)OCCO3)CC1,160 nM (active)
9,COc1cccc(S(=O)(=O)N2CCN(S(=O)(=O)c3ccc4c(c3)OCCO4)CC2)c1,63.5 nM (active)
10,Cc1cc2c(s1)c1cnn(Cc3ccc(C(F)(F)F)cc3)c(=O)c1n2C,318 nM (active)
11,Cc1cc2c(s1)c1cnn(Cc3cccc(F)c3)c(=O)c1n2C,101 nM (active)
12,N#Cc1cc(-c2ccccc2)cnc1Sc1ccccc1,inactive
13,C[C@@H]1CN(S(=O)(=O)c2c(F)cccc2F)CCN1S(=O)(=O)c1ccc2c(c1)OCCO2,1790 nM (active)
14,C[C@@H]1CN(S(=O)(=O)c2ccc3c(c2)OCCO3)CCN1S(=O)(=O)c1c(F)cccc1F,2530 nM (active)
15,O=S(=O)(NC1CCN(S(=O)(=O)c2c(F)cccc2F)CC1)c1ccc2c(c1)OCCO2,3570 nM (active)
16,O=C(CN1C(=O)N/C(=C\c2cccn2-c2cccc(C(=O)O)c2)C1=O)Nc1ccccc1F,inactive
17,O=S(=O)(NCCCNS(=O)(=O)c1c(F)cccc1F)c1ccc2c(c1)OCCO2,2840 nM (active)
18,O=C(c1ccc2c(c1)OCCO2)N1CCN(S(=O)(=O)c2c(F)cccc2F)CC1,inactive
19,COc1ccc(S(=O)(=O)N2CCN(S(=O)(=O)c3ccc4c(c3)OCCO4)CC2)cc1,80 nM (active)
20,C[C@H]1CN(S(=O)(=O)c2c(F)cccc2F)CCN1S(=O)(=O)c1ccc2c(c1)OCCO2,3570 nM (active)

# Reference: PubChem BioAssay AID1751 (National Center for Advancing Translational Sciences (NCATS), 2009)
